# Data taken from PubChem BioAssay (NCATS).
# Results filed as inconclusive are left out. Where a call stands in place of a potency, no number is given. The source made the active and inactive calls. Calls come from the whole dose curve; as a rule, active = well fitted cell-killing curve with a large enough effect; inconclusive = small, poorly fitted or top-dose-only effect; inactive = flat fitted curve, though single readings scatter.
# Tests used:
# [1] = Cell Viability - LYMP2-011 (AID 969); conditions: LYMP2-011 lymphoblastoid cells viability; series mostly up to 92.2 µM; note: nearly all actives have a fitted effect of over 60% in size; note: potency is the fitted concentration of half-maximal effect
# Method in brief: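 2500 cells/well in complete medium, compound-treated 24 h at 37 C. Viability read as intracellular ATP by CellTiter-Glo luminescence after 30 min at room temperature. AC50 from Hill fits of qHTS concentration-response data.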
# [2] = Cell Viability - LYMP2-013 (AID 970); conditions: LYMP2-013 lymphoblastoid cells viability; series mostly up to 92.2 µM; note: nearly all actives have a fitted effect of over 55% in size; note: potency is the fitted concentration of half-maximal effect
# Method in brief: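 Human lymphoblastoid LYMP2-013 cells, 2500/well, treated 24 h at 37 C in complete medium; viability as intracellular ATP by CellTiter-Glo luminescence after 30 min. AC50 from Hill fits of qHTS concentration-response.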
# [3] = Cell Viability - LYMP2-017 (AID 972); conditions: LYMP2-017 lymphoblastoid cell viability; series mostly up to 92.2 µM; note: nearly all actives have a fitted effect of over 55% in size; note: potency is the fitted concentration of half-maximal effect
# Method in brief: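 LYMP2-017 human lymphoblastoid cells (2500/well) settled 5 hr at 37 C, then exposed to compound 24 hr at 37 C in complete medium. Viability taken as intracellular ATP by CellTiter-Glo luminescence after 30 min at RT; AC50 from Hill fits.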
# [4] = Cell Viability - LYMP2-019 (AID 973); conditions: LYMP2-019 lymphoblastoid cell line viability; series mostly up to 92.2 µM; note: nearly all actives have a fitted effect of over 55% in size
# Method in brief: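 Human lymphoblastoid LYMP2-019 cells (2500/well) preincubated 5 h at 37 C, then treated 24 h at 37 C in complete medium. Viability by CellTiter-Glo ATP luminescence after 30 min at room temperature; AC50 from Hill fits.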
# [5] = Cell Viability - LYMP2-021 (AID 974); conditions: LYMP2-021 lymphoblastoid cells viability; series mostly up to 92.2 µM;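 note: compound exposure lasts 24 hours at 37 °C; nearly all actives have a fitted effect of over 55% in size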; note: potency is the fitted concentration of half-maximal effect
# Method in brief: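 Human lymphoblastoid LYMP2-021 cells, 2500/well in complete medium, treated 24 hours at 37 C. Intracellular ATP by CellTiter-Glo luminescence (30 min, RT); AC50 from Hill fits of concentration-response.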
# [6] = Cell Viability - LYMP2-023 (AID 975); conditions: LYMP2-023 lymphoblastoid cell viability; series mostly up to 92.2 µM; note: nearly all actives have a fitted effect of over 55% in size; note: potency is the fitted concentration of half-maximal effect
# Method in brief: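 LYMP2-023 human lymphoblastoid cells, 2500/well, preincubated 5 hr at 37 C, then compound-treated 24 hr at 37 C in complete medium. CellTiter-Glo luminescence (ATP) after 30 min at room temperature; AC50 from Hill-equation fits; tetraoctylammonium bromide positive control.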
# [7] = Cell Viability - LYMP2-025 (AID 976); conditions: LYMP2-025 lymphoblastoid cell viability; series mostly up to 92.2 µM
# Method in brief: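 Human lymphoblastoid LYMP2-025 cells, 2500/well, exposed 24 h at 37 C in complete medium in 1536-well qHTS. Viability as cellular ATP by CellTiter-Glo luminescence; AC50 from Hill fits of concentration-response data.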
# [8] = Cell Viability - LYMP2-002 (AID 977); conditions: LYMP2-002 lymphoblastoid cell viability, qHTS; series mostly up to 92.2 µM;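 note: compound exposure lasted 24 h at 37 °C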
# Method in brief: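 Human lymphoblastoid LYMP2-002 cells, 2500 per well, exposed to compounds for 24 h at 37 C in complete medium; viability read as intracellular ATP by CellTiter-Glo luminescence, AC50 from Hill fits.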
# [9] = Cell Viability - LYMP2-006 (AID 978); conditions: LYMP2-006 lymphoblastoid cell viability, qHTS; series mostly up to 92.2 µM; note: nearly all actives have a fitted effect of over 60% in size
# Method in brief: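 Potency values are Hill-fit AC50s for decreases in intracellular ATP (CellTiter-Glo luminescence). LYMP2-006 lymphoblastoid cells, 2500 per well, were exposed to compound in complete culture medium for 24 hr at 37 C.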
# [10] = Cell Viability - LYMP2-007 (AID 979); conditions: LYMP2-007 lymphoblastoid cell viability; series mostly up to 92.2 µM;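 note: cells exposed to compound for 24 h before reading; nearly all actives have a fitted effect of over 60% in size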; note: potency is the fitted concentration of half-maximal effect
# Method in brief: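 Human lymphoblastoid LYMP2-007 cells (2500/well) preincubated 5 h at 37 C, then treated 24 h at 37 C in complete medium. Viability by CellTiter-Glo ATP luminescence after 30 min at room temperature; AC50 from Hill fits.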
SMILES,Potency [1],Potency [2],Potency [3],outcome [4],Potency [5],Potency [6],outcome [7],outcome [8],outcome [9],Potency [10]
Cc1cc2nc3c(=O)[nH]c(=O)nc-3n(C[C@H](O)[C@H](O)[C@H](O)CO)c2cc1C,inactive,inactive,inactive,inactive,inactive,inactive,inactive,inactive,inactive,inactive
O=C1O[C@H]([C@@H](O)CO)C(O)=C1O,inactive,inactive,,inactive,inactive,inactive,inactive,inactive,inactive,inactive
CCCCCCCCCCCCOS(=O)(=O)O,inactive,inactive,inactive,inactive,inactive,inactive,inactive,inactive,inactive,inactive
Cc1c(O)cccc1C(=O)N[C@@H](CSc1ccccc1)[C@H](O)CN1C[C@H]2CCCC[C@H]2C[C@H]1C(=O)NC(C)(C)C,50.1 µM (active),50.1 µM (active),50.1 µM (active),,50.1 µM (active),50.1 µM (active),,,,50.1 µM (active)
NC(=O)N/N=C/c1ccc([N+](=O)[O-])o1,,inactive,,,inactive,,,,,inactive
COc1ccccc1O,inactive,inactive,inactive,inactive,inactive,inactive,inactive,inactive,inactive,inactive
NCCNCCNCCNCCN,inactive,inactive,inactive,inactive,inactive,inactive,inactive,inactive,inactive,inactive
CCCCOC(=O)c1ccc(O)cc1,inactive,inactive,inactive,inactive,inactive,inactive,inactive,inactive,inactive,inactive
Oc1cccc(O)c1,inactive,inactive,inactive,inactive,inactive,inactive,inactive,inactive,inactive,inactive
COC(=O)C1=C(C)NC(C)=C(C(=O)OC)C1c1ccccc1[N+](=O)[O-],,,,,,,inactive,,,
C[C@]12C[C@H](O)[C@H]3[C@@H](CCC4=CC(=O)CC[C@@]43C)[C@@H]1CC[C@@H]2C(=O)CO,inactive,inactive,inactive,inactive,inactive,inactive,inactive,inactive,inactive,inactive
CC1(C)[C@@H]2CC[C@@]1(C)C(=O)C2,inactive,inactive,inactive,inactive,inactive,inactive,inactive,inactive,inactive,inactive
Cc1cc(CC(=O)O)n(C)c1C(=O)c1ccc(Cl)cc1,inactive,inactive,inactive,inactive,inactive,inactive,inactive,inactive,inactive,inactive
CN(C)CCC=C1c2ccccc2CCc2ccccc21,,,,,,,inactive,,,
O=C1c2c(O)cccc2Cc2cccc(O)c21,inactive,inactive,inactive,inactive,inactive,inactive,inactive,inactive,inactive,inactive
CC12CCC(CC1)C(C)(C)O2,inactive,inactive,inactive,inactive,inactive,inactive,,inactive,inactive,inactive
NCCNCCNCCN,inactive,inactive,inactive,inactive,inactive,inactive,inactive,inactive,,inactive
NC(=O)c1ncn([C@@H]2O[C@H](CO)[C@@H](O)[C@H]2O)n1,inactive,inactive,inactive,,inactive,inactive,inactive,inactive,,inactive
Nc1ccc(S(=O)(=O)Nc2nccs2)cc1,inactive,inactive,inactive,,inactive,inactive,inactive,inactive,inactive,inactive
[Cl][In]([Cl])[Cl],inactive,inactive,inactive,inactive,inactive,inactive,inactive,inactive,inactive,inactive
